Reference: PMC4336329 (PLoS ONE, 2015)
The whole screen tested about 310,000 compounds, of which about 14,000 (4.5%) showed an effect of 50% or more. Effects have a minus sign here. Only a selection was taken, and strong results are over-represented in it overall.

Biological target: human ether-à-go-go-related gene (hERG) potassium channel (human, UniProt Q12809)
Experiment: primary screen, population patch clamp on CHO cells stably expressing hERG; higher = less effect of the substance
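Also: peak tail current of the secondary pulse compared with the same well before compound.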

Chain of human ether-à-go-go-related gene (hERG) potassium channel (Q12809 whole entry, looked up): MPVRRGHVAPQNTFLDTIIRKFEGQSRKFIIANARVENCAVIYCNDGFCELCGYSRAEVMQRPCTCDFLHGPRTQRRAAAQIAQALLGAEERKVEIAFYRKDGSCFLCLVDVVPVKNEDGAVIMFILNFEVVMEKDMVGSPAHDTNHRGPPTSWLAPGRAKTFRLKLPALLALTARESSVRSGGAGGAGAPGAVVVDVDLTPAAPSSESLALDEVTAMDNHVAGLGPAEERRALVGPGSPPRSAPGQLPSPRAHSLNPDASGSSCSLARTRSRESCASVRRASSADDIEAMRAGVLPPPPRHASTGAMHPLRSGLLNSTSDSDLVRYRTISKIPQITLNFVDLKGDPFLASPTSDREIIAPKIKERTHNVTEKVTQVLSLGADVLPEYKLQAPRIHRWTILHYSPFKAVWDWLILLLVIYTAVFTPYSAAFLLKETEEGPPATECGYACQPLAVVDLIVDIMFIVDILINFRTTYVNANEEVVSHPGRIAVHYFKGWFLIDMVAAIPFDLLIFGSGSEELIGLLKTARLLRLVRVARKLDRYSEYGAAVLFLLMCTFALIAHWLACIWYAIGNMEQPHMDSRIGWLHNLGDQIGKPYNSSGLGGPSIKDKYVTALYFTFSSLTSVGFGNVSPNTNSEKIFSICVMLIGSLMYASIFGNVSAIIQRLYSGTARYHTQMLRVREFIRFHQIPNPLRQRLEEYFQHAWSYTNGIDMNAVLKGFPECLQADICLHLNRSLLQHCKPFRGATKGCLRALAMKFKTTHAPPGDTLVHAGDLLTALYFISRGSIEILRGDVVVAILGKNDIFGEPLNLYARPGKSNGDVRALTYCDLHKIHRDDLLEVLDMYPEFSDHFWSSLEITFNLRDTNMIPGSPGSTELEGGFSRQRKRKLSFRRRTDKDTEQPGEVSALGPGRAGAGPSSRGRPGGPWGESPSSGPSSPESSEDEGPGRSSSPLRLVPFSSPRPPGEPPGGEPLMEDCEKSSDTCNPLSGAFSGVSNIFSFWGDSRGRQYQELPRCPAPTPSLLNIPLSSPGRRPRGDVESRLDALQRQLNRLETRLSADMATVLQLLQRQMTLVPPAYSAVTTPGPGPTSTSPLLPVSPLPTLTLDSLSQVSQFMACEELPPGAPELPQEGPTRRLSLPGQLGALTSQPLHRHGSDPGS

Going from `FC(F)(F)c1nc(-c2ccncc2)ncc1-c1nnnn1-c1ccccc1` to `FC(F)(F)c1ccc2c(c1)n(Cc1ccccc1)c1[n+]2CCCCC1.[Cl-]`, the “hERG current change (%, negative = inhibition) at 10uM” value falls from -0.18% to -24%.

Compared with `Cc1c(C(=O)N/N=C/c2ccoc2)cccc1[N+](=O)[O-]`, `Cc1nnn(-c2nonc2N)c1C(=O)N/N=C/c1cccc2ccccc12` is lower in “hERG current change (%, negative = inhibition) at 10uM” value: 9.67% for the first, -7.26% for the second.

Going from `O=C(COc1coc(CN2CCN(c3ccccc3F)CC2)cc1=O)NC1CCCCC1` to `O=C(CN1CCN(Cc2ccccc2)CC1)N1CCCc2c1c(=O)oc1ccc(O)cc21`, the “hERG current change (%, negative = inhibition) at 10uM” value rises from -21.6% to -14%.

First: CCOC(=O)c1ccc(NC(=O)C2CCN(S(=O)(=O)c3c(C)nn(C)c3C)CC2)cc1
Second: CCOC(=O)C1CCN(S(=O)(=O)c2c(C)noc2C)CC1
The “hERG current change (%, negative = inhibition) at 10uM” value of the first is higher: -28.3% for the first, -37.9% for the second.

Compared with `O=C(Nc1cccc(C(F)(F)F)c1)c1cc[n+]([O-])cc1`, `CC(=O)c1cccc(NC(=O)C(C)N2CCc3ccccc3C2)c1` (centres unmarked) is lower in “hERG current change (%, negative = inhibition) at 10uM” value: 21.2% for the first, 4.43% for the second.

Going from `COc1ccc(OCC(=O)NS(=O)(=O)c2ccccc2)cc1` to `Cc1ccccc1OCCC(=O)OCC(=O)NCCc1ccccc1`, the “hERG current change (%, negative = inhibition) at 10uM” value falls from 15.3% to -0.876%.

Compared with `Cc1ccc2c(c1)C(c1ccccc1)N(C(=O)c1ccccc1[N+](=O)[O-])CC(=O)N2` (centres unmarked), `O=C1CN(C(=O)c2ccccc2[N+](=O)[O-])C(c2ccccc2)c2cc(Br)ccc2N1` (centres unmarked) is lower in “hERG current change (%, negative = inhibition) at 10uM” value: -40.5% for the first, -66.5% for the second.

Compared with `O=C1CN(C(=O)c2ccccc2F)C(c2ccc(F)cc2)c2cc(Br)ccc2N1` (centres unmarked), `CN(CC(=O)N1CCCc2c1c(=O)oc1ccc(O)cc21)Cc1ccccc1` is lower in “hERG current change (%, negative = inhibition) at 10uM” value: -23% for the first, -67.4% for the second.

First: CCOC(=O)c1c(NC(C)=O)sc2c(OC(C)=O)cccc12
Second: Cc1ccc(NC(=O)COC(=O)CCc2c[nH]c3ccccc23)c(C)c1
The “hERG current change (%, negative = inhibition) at 10uM” value of the first is lower: 8.8% for the first, 9.87% for the second.

Going from `Cn1c(CO)cnc1SCc1ccc(F)cc1` to `CCOC(=O)C1(Cc2ccccc2)CCCN(Cc2ccc(OCC)c(CO)c2)C1` (centres unmarked), the “hERG current change (%, negative = inhibition) at 10uM” value falls from 18.2% to -52.3%.

Going from `CCOc1ccccc1/C=N/NC(=O)c1nnn(-c2nonc2N)c1CN1CCC(C)CC1` to `CCOC(=O)C1(CCOC)CCN(Cc2ccc3nonc3c2)CC1`, the “hERG current change (%, negative = inhibition) at 10uM” value falls from 9.08% to -10.5%.

Compared with `CCCOc1ccc2oc(=O)c3c(c2c1)CCCN3C(=O)CN(C)Cc1ccccc1`, `CC(C(=O)N1CCCc2c1c(=O)oc1ccc(O)cc21)N1CCc2ccccc2C1` (centres unmarked) is lower in “hERG current change (%, negative = inhibition) at 10uM” value: -29.7% for the first, -56.5% for the second.

First: CC1CCN(CCC(=O)N2CCCc3c2c(=O)oc2ccc(O)cc32)CC1
Second: CCOC(=O)N1CCN(C(=O)C2CCN(S(=O)(=O)c3ccc(Cl)cc3)CC2)CC1
The “hERG current change (%, negative = inhibition) at 10uM” value of the first is higher: -14% for the first, -48.7% for the second.

Going from `O=C(NCCCl)C1Cc2c(ccc3ccccc23)O1` (centres unmarked) to `O=C(CCNC(=O)C1CCN(S(=O)(=O)c2ccccc2)CC1)NCc1ccc(Cl)cc1`, the “hERG current change (%, negative = inhibition) at 10uM” value rises from 7.97% to 8.88%.

Compared with `Nc1ccccc1Nc1ccncc1[N+](=O)[O-]`, `CCCn1c(CC)nc([N+](=O)[O-])c1S(=O)(=O)c1ccccc1` is lower in “hERG current change (%, negative = inhibition) at 10uM” value: 20% for the first, -23.8% for the second.

Compared with `CCOC(=O)C1(Cc2ccccc2)CCCN(Cc2cccc(C(C)=O)c2)C1` (centres unmarked), `CCOC(=O)C1(Cc2ccccc2)CCCN(Cc2ccc(OCCO)cc2)C1` (centres unmarked) is higher in “hERG current change (%, negative = inhibition) at 10uM” value: -2.24% for the first, -1.04% for the second.

First: CCOC(=O)C1(CCOc2ccccc2)CCN(Cc2ccc(OC)c(COC)c2)CC1
Second: CCOC(=O)C1(CCOc2ccccc2)CCN(Cc2ccc(OC)c(O)c2)CC1
The “hERG current change (%, negative = inhibition) at 10uM” value of the first is higher: -80.2% for the first, -82.2% for the second.

First: CCOC(=O)C1(CCOc2ccccc2)CCN(Cc2ccc(OCC)c(CO)c2)CC1
Second: CCOC(=O)C1(CCOc2ccccc2)CCN(Cc2ccc(O)c(OC)c2)CC1
The “hERG current change (%, negative = inhibition) at 10uM” value of the first is lower: -79.5% for the first, -75.4% for the second.

First: COC(=O)C(C)Oc1ccc(Cl)c(CN2OCC(C)(C)C2=O)c1 (centres unmarked)
Second: CCOCCCNC(=O)Cc1ccc(OC)c(OC)c1
The “hERG current change (%, negative = inhibition) at 10uM” value of the first is lower: 5.26% for the first, 14.1% for the second.

Compared with `Cc1nc(C(C)N(C)Cc2c(C(=O)N3CCCCC3)nc3c(C)cccn23)c(C)s1` (centres unmarked), `Cc1cc(C(C)(C)C)cc(C)c1Cn1c2[n+](c3ccc(C(F)(F)F)cc31)CCCCC2.[Cl-]` is lower in “hERG current change (%, negative = inhibition) at 10uM” value: -22.7% for the first, -55.4% for the second.

Compared with `CCOC(=O)C1(CCOc2ccccc2)CCN(Cc2ccc(F)c(OC)c2)CC1`, `CCOC(=O)C1(CCOc2ccccc2)CCN(Cc2cc(OC)c(O)c(OC)c2)CC1` is lower in “hERG current change (%, negative = inhibition) at 10uM” value: -35.3% for the first, -77.6% for the second.

First: Cc1ccc(NC(=O)CC(=O)Nc2ccc(C)c(C)c2)cc1C
Second: O=C1CS/C(=N\N=C\c2ccccc2Cl)N1CC1CC1
The “hERG current change (%, negative = inhibition) at 10uM” value of the first is lower: 11.7% for the first, 12.3% for the second.
